From PubChem BioAssay (NCATS)
Results filed as inconclusive are left out. Calls of active or inactive are those of the source. Unless noted, calls follow the shape of the dose curve; as a rule, active = well fitted curve in either direction with a large enough effect (not every such curve was filed as active); inconclusive = small, poorly fitted or top-dose-only effect, or another doubt; inactive = flat fitted curve, though single readings scatter.

Assays:
[1] = AP1 Signaling Pathway (AID 357); settings: ME-180 AP-1-bla reporter, EGF-induced, beta-lactamase ratio, 5 h; at 7.69 µM (top of the series) unless noted; also: % is scaled to controls: 0 for no effect and ±100 for the full control effect
Procedure, shortened: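 AP-1-bla ME-180 cells with beta-lactamase reporter under AP-1 response element, stimulated with EC50 EGF; compounds titrated, 5 hours at 37 degrees Celsius. CCF4 read at 460/530 nm ratio; positive and negative modulators judged by AC50.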

[2] = molecular target: Cytochrome P450 1A2 (Homo sapiens) (UniProt P05177); experiment: p450-cyp1a2 (AID 410; calls by dose curve; also: potency is read from the fitted curve at half-maximal effect;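 as to activity change, negative = inhibition: -100% = full effect of reference inhibitor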)
Procedure, shortened: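 20nM CYP1A2, 100uM Luciferin-ME (=Km), 100mM KPO4; cpd 10 min RT; +NADPH regen, 60 min RT; stop/detect 20 min; luminescence. Normalized to furafylline 57 uM = full inhibition.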

[3] = NFAT Signaling Pathway (AID 444); settings: Jurkat NFAT-bla M1, carbachol, beta-lactamase ratio, 5 h; at 7.69 µM (top of the series) unless noted;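 also: carbachol stimulus at about its EC50 of 1 µM final; % is scaled to controls: 0 for no effect and ±100 for the full control effect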
Procedure, shortened: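 Read-out: CCF4 FRET ratio (460 nm/530 nm) after 1 h RT dye loading, used for %activity and AC50 from titration series. Cells: Jurkat NFAT-β-lactamase/M1 line, treated with compound plus 1 uM carbachol for 5 h, 37 °C.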

[4] = Stat Signaling Pathway (AID 446); settings: ME-180 (cervical carcinoma) SIE beta-lactamase reporter, IL-6 stimulated, 5 h; at 7.69 µM (top of the series) unless noted;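 also: ME-180 cervical cancer cells given 40 pM IL-6 alongside compound; SIE-controlled beta-lactamase reporter measured as 460/530 nm FRET emission ratio; % is scaled to controls: 0 for no effect and ±100 for the full control effect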
Procedure, shortened: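 Compound effects on IL-6-induced STAT reporter activity were measured in ME-180 cells. After overnight culture, cells were co-treated with 40 pM IL-6 for 5 hrs before beta-lactamase substrate loading at room temperature.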

[5] = molecular target: Glucocorticoid receptor (Homo sapiens) (UniProt P04150); experiment: GR-GFP Redistribution (AID 450;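 active = compounds whose dose series gives a full or clear partial fitted curve of increased nuclear translocation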; also: potency is read from the fitted curve at half-maximal effect); settings: U2OS GR-GFP nuclear translocation, laser cytometry, 2 h
[6] = molecular target: Glucocorticoid receptor (Homo sapiens) (UniProt P04150); experiment: GR-EFC Redistribution (AID 451; calls by dose curve; also: potency is read from the fitted curve at half-maximal effect); settings: CHO-K1 GR-EFC translocation, beta-gal luminescence, 2 h
Procedure, shortened: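 Translocation of GR-ED fusion to nuclear EA restores b-gal, read by luminescence after 1 h room-temperature detection. Engineered CHO-K1 biosensor cells, 1,000/well, exposed 2 h at 37 C to titrations up to 46 uM final.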

[7] = molecular target: Mitogen-activated protein kinase 10 (Mus musculus) (UniProt Q61831); experiment: JNK3 AlphaScreen Assay (AID 530);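 also: kinase came from lysate of stimulated human HepG2 cells; signal reports phosphorylation of biotinylated GST-cJun 1-79 at Ser73 with 10 µM ATP; % is scaled to controls: 0 for no effect and ±100 for the full control effect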
Procedure, shortened: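 Kinase buffer: 20 mM Tris-HCl pH 7.6, 10 mM MgCl2, 1 mM DTT, 0.1 mM Na3VO4, 0.01% Tween-20; ATP 10 uM. Substrate biotin-GST-cJun(1-79), enzyme from activated HepG2 lysates. Detection by Ser73 phospho-antibody AlphaScreen.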

[8] = molecular target: 3',5'-cyclic-AMP phosphodiesterase 4B (Homo sapiens) (UniProt Q07343); experiment: qHTS Assay for Inhibitors of PDE-IV (AID 607; active = well fitted activation curve with a large enough effect in the main read-out, with a control signal flat, not every such curve was filed as active; also: % of control where 0% means no effect)
Procedure, shortened: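 ACTOne HEK293 cells carry a modified cAMP-gated CNG channel and express endogenous PDE4; plated 1000 cells/well, compounds up to 22.9 uM final. Membrane-potential dye fluorescence (ex 535/em 590) was read; parental cells received 10 uM forskolin + 100 uM RO 20-1724.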

3',5'-cyclic-AMP phosphodiesterase 4B (Homo sapiens), sequence (Q07343 whole entry, looked up): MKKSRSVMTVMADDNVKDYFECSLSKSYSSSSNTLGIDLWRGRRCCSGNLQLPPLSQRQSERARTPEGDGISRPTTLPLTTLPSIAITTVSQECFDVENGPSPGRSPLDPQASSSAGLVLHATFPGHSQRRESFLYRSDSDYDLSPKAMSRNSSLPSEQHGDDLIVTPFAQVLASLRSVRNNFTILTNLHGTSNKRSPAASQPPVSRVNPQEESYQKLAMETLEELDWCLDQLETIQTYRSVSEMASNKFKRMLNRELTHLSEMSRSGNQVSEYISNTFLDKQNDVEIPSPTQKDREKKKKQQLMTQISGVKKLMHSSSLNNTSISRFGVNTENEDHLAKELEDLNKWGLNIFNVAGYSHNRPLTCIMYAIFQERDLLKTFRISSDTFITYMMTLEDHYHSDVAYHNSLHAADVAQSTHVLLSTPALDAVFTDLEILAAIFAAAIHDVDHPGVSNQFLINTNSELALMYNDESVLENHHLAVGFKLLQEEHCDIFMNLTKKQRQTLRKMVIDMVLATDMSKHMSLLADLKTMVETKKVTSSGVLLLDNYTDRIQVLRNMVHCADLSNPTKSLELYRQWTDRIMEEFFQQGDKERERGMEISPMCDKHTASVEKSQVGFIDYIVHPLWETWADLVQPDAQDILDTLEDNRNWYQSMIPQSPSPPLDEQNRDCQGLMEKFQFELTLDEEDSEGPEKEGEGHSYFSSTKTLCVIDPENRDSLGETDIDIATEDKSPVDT
Glucocorticoid receptor (Homo sapiens), sequence (P04150 whole entry, looked up, the tested form may be a part): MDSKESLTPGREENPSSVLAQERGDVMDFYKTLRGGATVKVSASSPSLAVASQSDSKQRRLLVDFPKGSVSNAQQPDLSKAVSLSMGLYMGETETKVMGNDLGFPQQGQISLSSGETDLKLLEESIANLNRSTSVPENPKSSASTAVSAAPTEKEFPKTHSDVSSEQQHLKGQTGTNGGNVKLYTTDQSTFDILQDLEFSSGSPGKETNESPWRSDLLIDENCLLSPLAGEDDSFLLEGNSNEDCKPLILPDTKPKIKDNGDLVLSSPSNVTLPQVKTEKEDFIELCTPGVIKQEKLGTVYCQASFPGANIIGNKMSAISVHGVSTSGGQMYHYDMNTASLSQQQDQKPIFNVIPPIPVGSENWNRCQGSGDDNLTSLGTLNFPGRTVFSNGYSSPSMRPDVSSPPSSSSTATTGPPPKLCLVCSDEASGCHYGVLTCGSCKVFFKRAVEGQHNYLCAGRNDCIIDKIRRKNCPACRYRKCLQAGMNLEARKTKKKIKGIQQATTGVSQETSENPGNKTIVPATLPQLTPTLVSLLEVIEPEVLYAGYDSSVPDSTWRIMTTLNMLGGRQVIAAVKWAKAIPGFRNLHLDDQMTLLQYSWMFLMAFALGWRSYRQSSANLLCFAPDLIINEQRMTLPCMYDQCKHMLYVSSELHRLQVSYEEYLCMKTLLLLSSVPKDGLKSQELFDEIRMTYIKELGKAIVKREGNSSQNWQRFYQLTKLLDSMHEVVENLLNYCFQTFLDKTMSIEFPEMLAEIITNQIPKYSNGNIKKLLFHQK
Cytochrome P450 1A2 (Homo sapiens), sequence (P05177 whole entry, looked up): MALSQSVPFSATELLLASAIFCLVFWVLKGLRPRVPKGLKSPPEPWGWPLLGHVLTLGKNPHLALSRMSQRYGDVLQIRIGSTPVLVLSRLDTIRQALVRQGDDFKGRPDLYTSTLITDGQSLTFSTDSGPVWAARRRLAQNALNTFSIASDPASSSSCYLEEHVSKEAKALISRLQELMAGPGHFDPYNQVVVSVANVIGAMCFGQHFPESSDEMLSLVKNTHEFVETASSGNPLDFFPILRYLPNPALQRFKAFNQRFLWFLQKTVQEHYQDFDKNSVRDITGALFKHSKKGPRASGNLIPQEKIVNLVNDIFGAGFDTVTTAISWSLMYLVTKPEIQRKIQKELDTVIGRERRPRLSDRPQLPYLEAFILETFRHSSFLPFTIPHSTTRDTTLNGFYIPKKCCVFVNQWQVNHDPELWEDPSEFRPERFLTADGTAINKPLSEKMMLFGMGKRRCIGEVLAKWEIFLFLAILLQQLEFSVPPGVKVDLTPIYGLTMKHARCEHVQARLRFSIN

C[C@@H]1O[C@H]1P(=O)(O)O
inactive: activity change, negative = inhibition [1] 0.559% [at 38 µM] | Potency [2] | activity change, negative = inhibition [3] 6.57% [at 38 µM] | activity, negative = inhibition [4] 22.2% [at 38 µM] | Potency [5] > 46 µM | Potency [6] > 46 µM | Potency [7] | outcome [8]

CCNC(=O)[C@@H]1O[C@@H](n2cnc3c(N)ncnc32)[C@@H](O)[C@H]1O
inactive: activity change, negative = inhibition [1] -6.61% [at 38 µM] | Potency [2] | activity change, negative = inhibition [3] -9.11% [at 38 µM] | activity, negative = inhibition [4] 24.4% [at 38 µM] | Potency [5] > 46 µM | Potency [6] > 46 µM | Potency [7]

CC(C)N[C@@H](C)Cc1ccc(I)cc1
inactive: activity change, negative = inhibition [1] 17.5% [at 38 µM] | activity change, negative = inhibition [3] -29.8% [at 38 µM] | activity, negative = inhibition [4] -4.05% [at 38 µM] | Potency [5] > 46 µM | Potency [6] > 46 µM | Potency [7] | outcome [8]
active: Potency [2] 10 µM

N[C@H](Cn1ccc(=O)[nH]c1=O)C(=O)O
inactive: activity change, negative = inhibition [1] -6.11% [at 38 µM] | Potency [2] | activity change, negative = inhibition [3] -2.89% [at 38 µM] | activity, negative = inhibition [4] 4.92% [at 38 µM] | Potency [5] > 46 µM | Potency [6] > 46 µM | outcome [8]

NC(=O)CN1C[C@@H](O)CC1=O
inactive: activity change, negative = inhibition [1] 2.98% [at 38 µM] | Potency [2] | activity change, negative = inhibition [3] 17.8% [at 38 µM] | activity, negative = inhibition [4] -8.38% [at 38 µM] | Potency [5] > 46 µM | Potency [6] > 46 µM | Potency [7] | outcome [8]

N[C@H](Cn1cc(I)c(=O)[nH]c1=O)C(=O)O
inactive: activity change, negative = inhibition [1] 10.7% [at 38 µM] | Potency [2] | activity change, negative = inhibition [3] -6.62% [at 38 µM] | activity, negative = inhibition [4] -6.5% [at 38 µM] | Potency [5] > 46 µM | Potency [6] > 46 µM | Potency [7] | outcome [8]

N[C@H](Cn1oc(=O)[nH]c1=O)C(=O)O
inactive: activity change, negative = inhibition [1] 0.495% [at 38 µM] | Potency [2] | activity change, negative = inhibition [3] -2.78% [at 38 µM] | activity, negative = inhibition [4] 6.66% [at 38 µM] | Potency [5] > 46 µM | Potency [6] > 46 µM | Potency [7] | outcome [8]

C[Se]C[C@@H](N)C(=O)O
inactive: activity change, negative = inhibition [1] 1.98% [at 38 µM] | Potency [2] | activity change, negative = inhibition [3] 5.06% [at 38 µM] | activity, negative = inhibition [4] -28.4% [at 38 µM] | Potency [5] > 46 µM | Potency [6] > 46 µM | Potency [7] | outcome [8]

Nc1ncnc2c1ncn2[C@@H]1O[C@@H](COP(=O)(O)CP(=O)(O)OP(=O)(O)O)[C@H](O)[C@@H]1O
inactive: activity change, negative = inhibition [1] -0.584% [at 38 µM] | Potency [2] | activity change, negative = inhibition [3] 3.86% [at 38 µM] | activity, negative = inhibition [4] -9.36% [at 38 µM] | Potency [5] > 46 µM | Potency [6] > 46 µM | Potency [7] | outcome [8]

CCCN1CC[C@@H]2c3cc(O)ccc3CC[C@H]21
inactive: activity change, negative = inhibition [1] -14.4% [at 38 µM] | Potency [2] | activity change, negative = inhibition [3] -28.7% [at 38 µM] | activity, negative = inhibition [4] -6.76% [at 38 µM] | Potency [5] > 46 µM | Potency [6] > 46 µM | Potency [7] | outcome [8]
